Measured values: paper PMC7819943, “Rice protein-binding microarrays: a tool to detect cis-acting elements near promoter regions in rice”
Over roughly 68,000 sequences, “fluorescence intensity (a.u.)” has its median near 9,100; the highest 2% begin near 16,000. For the sample, the highest values were picked, then their nearest neighbours and some sequences at random.

Biological target: OsWRKY34 (Oryza sativa, UniProt Q0JBA9 1-250)
Assay: protein-binding microarray (RPBM); PBS, 2% BSA, 51.3 ng/ul salmon testes DNA, 50 uM zinc acetate, 200 nM TF, 25 C, 1 h; high values mean tight binding
Settings: protein: recombinant; tags: N-terminal polyhistidine and DsRed monomer fusion (pET32a); label: CyDye5-dUTP incorporated in the synthesized complementary strand; 3' TTTTT single-stranded linker to array surface; dsDNA, one strand shown
How it was run: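 The binding signal is fluorescence intensity per array feature (arbitrary units). Readings came from an Axon 4000B scanner after a washed, 2% BSA-blocked, double-stranded custom Agilent array had been incubated for 1 h at 25 °C with 200 nM protein and 50 µM zinc acetate. The protein was a Ni–NTA-purified transcription factor fused N-terminally to polyhistidine and DsRed, expressed in E. coli BL21-CodonPlus.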

Sequence of OsWRKY34 (Q0JBA9 entry or part of it): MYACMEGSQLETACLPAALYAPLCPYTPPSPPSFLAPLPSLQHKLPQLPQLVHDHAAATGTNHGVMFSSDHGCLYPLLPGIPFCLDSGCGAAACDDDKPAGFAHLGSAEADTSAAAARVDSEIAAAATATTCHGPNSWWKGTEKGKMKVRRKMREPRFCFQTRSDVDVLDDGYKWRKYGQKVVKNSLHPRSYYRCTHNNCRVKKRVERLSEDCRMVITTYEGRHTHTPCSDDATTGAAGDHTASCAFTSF

Sequence | binding signal
ATCTGTCAGTGCCACATCACCACCACACAACCGCAAAGAACGGAGTCACCTAGTGCAG | 9250 fluorescence intensity (a.u.)
TTTAACACATGTTTGACCGTTCGTCTTATTCAAAAACTTTCGGAGTCACCTAGTGCAG | 10900 fluorescence intensity (a.u.)
TTTCTTTGACTCGGTGACTTTGTGAGAGATGTTTTATGCCCGGAGTCACCTAGTGCAG | 9190 fluorescence intensity (a.u.)
GCAACTGATAGACTAACTTGTCCGGTCCTGTTTTGGAATCCGGAGTCACCTAGTGCAG | 10200 fluorescence intensity (a.u.)
CGAGCTGCTGATGGCCCCTATGCCACATCTACTATGCATGCGGAGTCACCTAGTGCAG | 17100 fluorescence intensity (a.u.)
TTTCCCTGATCCTTTTCCTAACCCAGTGGCAGGCATCTTTCGGAGTCACCTAGTGCAG | 9990 fluorescence intensity (a.u.)
GGTTTGGCTTGGCTTGGCGGCTGGTTCTGCTGAGGCTGACCGGAGTCACCTAGTGCAG | 11900 fluorescence intensity (a.u.)
ACTTTATTGTTTTTCTTCTTATTTTATTTCTCTGTTCTTTCGGAGTCACCTAGTGCAG | 10300 fluorescence intensity (a.u.)
GACGCCGTTGACTTTTTGACCAACGTTTGACCTTTCGTCTCGGAGTCACCTAGTGCAG | 31400 fluorescence intensity (a.u.)
GGCGAGCGCGTCGTGGAGGGCGGGGAGGGAGTCGGGCTGGCGGAGTCACCTAGTGCAG | 14400 fluorescence intensity (a.u.)
ATACTTCATCCGTTTCTAAATATTTGATGCCGTTGACTTTCGGAGTCACCTAGTGCAG | 17600 fluorescence intensity (a.u.)
CTGGGTGTTCAGATATATTACTAGAGGTCATACCATACAACGGAGTCACCTAGTGCAG | 8130 fluorescence intensity (a.u.)
TCCTCATGCCTCTTTTTCCTCCTCCTTCCTTCTCTCATTCCGGAGTCACCTAGTGCAG | 10200 fluorescence intensity (a.u.)
GTGGAGGTCGGGGTCGGGGAGGATGAGGAGGAGGGTGTGGCGGAGTCACCTAGTGCAG | 10100 fluorescence intensity (a.u.)
GGCGGCGGCGGCGGCGGAGGTTGGGAAGGAGAGGGAGGGGCGGAGTCACCTAGTGCAG | 11800 fluorescence intensity (a.u.)
GCAACTTTTTTTCCAAATGTTTGGCATCTGGTGTGTCATCCGGAGTCACCTAGTGCAG | 8040 fluorescence intensity (a.u.)
TCCACCATTGACCAATGCCACGTCCTGCCAAATCCTCCTCCGGAGTCACCTAGTGCAG | 10700 fluorescence intensity (a.u.)
TTTTTTTTTTATCCGTCCCTACTCCTCGCACCTTAAAAATCGGAGTCACCTAGTGCAG | 10300 fluorescence intensity (a.u.)
ATGTTTGACGCTGTTGACTTTTTTAAACATATTTGACTCTCGGAGTCACCTAGTGCAG | 21500 fluorescence intensity (a.u.)
CCTTGGGTGGGTACGGATTGGATTAGGGAGGGGAGCACAACGGAGTCACCTAGTGCAG | 17600 fluorescence intensity (a.u.)
CAGCAGTGTGTGTAAGAGGAGAGAGAAGCAGTGCCCTTTACGGAGTCACCTAGTGCAG | 8530 fluorescence intensity (a.u.)

Sequence | binding signal
CGTTGACTTTTTTTCAACGTTTAATAATTTATCTTATTCACGGAGTCACCTAGTGCAG | 12900 fluorescence intensity (a.u.)
GTGGACGTTTTTGACTTTGTACTTTCAACGTTTGACCATTCGGAGTCACCTAGTGCAG | 13900 fluorescence intensity (a.u.)
CTTGTACATCTGTCTTGCTAGAGTCTTTCACAAGATTACACGGAGTCACCTAGTGCAG | 8080 fluorescence intensity (a.u.)
TTTGGGGTTTGAGAAGGTTGAGGAGGAGTTGGGAGGTTGACGGAGTCACCTAGTGCAG | 9580 fluorescence intensity (a.u.)
GGAGGAGGAGCTAGGGTTTCGGATGGGAGGAGGAGGAGGGCGGAGTCACCTAGTGCAG | 8800 fluorescence intensity (a.u.)
ATGGGTGGAGGAGTGGGAGGGGATTAAATATCGGCGGAGGCGGAGTCACCTAGTGCAG | 9240 fluorescence intensity (a.u.)
AATCACCTCCCTTATCTTACCTGCATGACAAATGCCTCGACGGAGTCACCTAGTGCAG | 8590 fluorescence intensity (a.u.)
TCCTACACCACCCCGTTCTCGCGCCCATCGATCCAACCGACGGAGTCACCTAGTGCAG | 8920 fluorescence intensity (a.u.)
CACATTGCGTCTTGTAGTCTGTATTGTAGCTGACTATATACGGAGTCACCTAGTGCAG | 8820 fluorescence intensity (a.u.)
GAAAAATCTTTCCAGTGGTAGTGTGTTGCTCTCGGCCTCGCGGAGTCACCTAGTGCAG | 8320 fluorescence intensity (a.u.)
TTGTCGTGTCACCTCCATTCTCACCCAACTTCCTTACCTACGGAGTCACCTAGTGCAG | 13300 fluorescence intensity (a.u.)
TCATTTCTGTGTGTGTTTTGGAGGTGGGTGAGGGTCTGTTCGGAGTCACCTAGTGCAG | 9920 fluorescence intensity (a.u.)
TTCACCACCACCGCCACGGCCTCTGCCTCTCGCTCTCTCTCGGAGTCACCTAGTGCAG | 10200 fluorescence intensity (a.u.)
ACCCCGACCATCTCCCACCATCGGAGGAGACGCTCAAACTCGGAGTCACCTAGTGCAG | 8340 fluorescence intensity (a.u.)
AGGGGAGGCGTCGCTTGGTCGCCATCTTCGTCGTTTGCTTCGGAGTCACCTAGTGCAG | 9720 fluorescence intensity (a.u.)
AGTGGATGAGTTTGAGTTTTAGGATTTAGTGGGGTATTATCGGAGTCACCTAGTGCAG | 15100 fluorescence intensity (a.u.)
TAATGGAAGTGGTTTACGTCGCTTCTGTCAATAAACACACCGGAGTCACCTAGTGCAG | 48400 fluorescence intensity (a.u.)
TTTGGGTGGTGGCAGTTGACAGAAGAGAGTGAGCACACAGCGGAGTCACCTAGTGCAG | 8270 fluorescence intensity (a.u.)
AGACGAACAGTCAAATATGTGCTAAAAAGTCAACGGTGTCCGGAGTCACCTAGTGCAG | 17500 fluorescence intensity (a.u.)
TTAATTATATGCTAATGGCTAACCTTATTTTACGTATCTTCGGAGTCACCTAGTGCAG | 8180 fluorescence intensity (a.u.)
CGAGGAGCGGGGTGGGGTCGGAGGCGGGGAGGGAGGACGCCGGAGTCACCTAGTGCAG | 16100 fluorescence intensity (a.u.)
